High-throughput results as filed in PubChem BioAssay.
Most compounds without a hit are left out; they make up all but 11% or so of the library.
IMPase cell inh – qHTS Assay for Identifying the Cell-Membrane Permeable IMPase Inhibitors. CHO-M1 cells, IP1 accumulation, HTRF TR-FRET ratio. 120,000 tested, under 10 active. inhibition (IP1 accumulation), % at 46.1 µM. Inositol monophosphatase 1 (Rattus norvegicus), P97697; active = well fitted curve in the direction sought with a large enough effect in the signal ratio, not every such curve was filed as active; inconclusive = small, poorly fitted or top-dose-only effect, or a change in a side signal; inactive = no such curve, though single readings can be large or run the other way; the % refers to the signal ratio;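 note: cells stimulated with carbachol in lithium chloride buffer; higher means more IMPase inhibition seen as more IP1 and lower FRET ratio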
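Carbachol-driven Gq signalling in CHO-M1 cells (2000/well) generates IP1. Compounds that block IMPase raise IP1 and so reduce the FRET signal from Eu-anti-IP1 and d2-IP1 after a 10 min room-temperature lysis.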
ALDH1A1 inh – qHTS Assay for Inhibitors of Aldehyde Dehydrogenase 1 (ALDH1A1) | Aldehyde dehydrogenase 1A1 (Homo sapiens), P00352 | Purified ALDH1A1, NADH fluorescence, propionaldehyde substrate | Potency, µM (highest dose often 75.3 µM), hits mostly inhibitors | actives 7.3% (n = 220,000) | AID 1030, 2008; active = well fitted inhibition curve with a large enough effect, not every such curve was filed as active; inconclusive = small, poorly fitted or top-dose-only effect, or another doubt; inactive = no such curve, though single readings can be large or run the other way
IMPase Li cell – qHTS Assay for Identifying the Cell-Membrane Permeable IMPase Inhibitors: Potentiation with Lithium; Potency, µM (top dose mostly 59.4 µM), most hits filed as inhibitors; actives 0.35% (n = 210,000); CHO-M1 cells, IP1 TR-FRET (IP-One), carbachol + lithium;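 note: IP1 builds up when IMPase is blocked and the TR-FRET signal falls; nearly all actives have a fitted effect of over 50% in size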
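Readout is a homogeneous TR-FRET IP1 immunoassay (Ex 320, Em 665 and 620), where raised cytosolic IP1 lowers signal. Cells were CHO-M1 treated 30 min at 37C with test compounds plus a little lithium; AC50 values came from Hill-equation fitting.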
ALOX12 inhib – qHTS Assay for Inhibitors of 12-hLO (12-human lipoxygenase); purified 12-hLO, xylenol orange hydroperoxide absorbance; Potency, µM (doses to about 57.1 µM), most hits filed as inhibitors; actives 0.12% (n = 150,000); AID 1452, 2008; note: nearly all actives have a fitted effect of over 55% in size
Target sequence (P18054 whole entry, looked up): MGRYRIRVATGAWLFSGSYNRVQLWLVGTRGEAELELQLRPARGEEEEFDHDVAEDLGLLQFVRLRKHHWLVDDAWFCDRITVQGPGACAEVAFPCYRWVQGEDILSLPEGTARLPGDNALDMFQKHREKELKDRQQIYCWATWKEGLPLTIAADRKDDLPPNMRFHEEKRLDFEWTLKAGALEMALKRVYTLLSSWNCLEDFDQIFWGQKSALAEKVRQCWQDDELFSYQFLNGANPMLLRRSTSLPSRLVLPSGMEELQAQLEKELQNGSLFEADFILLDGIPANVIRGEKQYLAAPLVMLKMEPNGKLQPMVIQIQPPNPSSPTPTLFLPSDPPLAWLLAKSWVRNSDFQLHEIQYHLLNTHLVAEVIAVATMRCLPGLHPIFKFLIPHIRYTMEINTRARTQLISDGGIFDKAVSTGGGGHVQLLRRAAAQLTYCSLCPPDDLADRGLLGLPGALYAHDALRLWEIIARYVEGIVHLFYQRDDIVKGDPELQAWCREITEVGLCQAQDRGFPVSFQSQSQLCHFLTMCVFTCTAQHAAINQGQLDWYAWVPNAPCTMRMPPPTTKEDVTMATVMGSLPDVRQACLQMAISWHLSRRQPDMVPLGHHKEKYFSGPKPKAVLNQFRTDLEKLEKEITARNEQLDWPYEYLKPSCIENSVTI
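Purified human 12hLO (150 nM), preincubated 15 min with compound, then 40 uM arachidonic acid for 30 min, room temperature, Hepes pH 7.0 with 0.01% Triton X-100. Hydroperoxide detected by ferrous iron/xylenol orange; 573/405 nm absorbance ratio gives reaction progress.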
PNC inhibitor – High Content Assay for Compounds that inhibit the Assembly of the Perinucleolar Compartment | activity change (PNC), negative = inhibition, % at 10 µM | PC3M PTB-GFP, PNC prevalence imaging, 16 h; active compounds read low | actives 3.1% (n = 140,000);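 active = readout at or below -70, meaning at least 70% loss of cells showing the perinucleolar compartment, a nuclear body marking cancer cells; inconclusive = readout between -30 and a set limit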
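Read-out is percentage of cells bearing a perinucleolar compartment, from automated 20x imaging of fixed, Hoechst-stained PC3M PTB-GFP cells. Cells were seeded 4 h, then exposed 16 h to compound (23 nl of library stock) in duplicate plates.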
HPGD inh – qHTS Assay for Inhibitors of HPGD (15-Hydroxyprostaglandin Dehydrogenase). 15-hydroxyprostaglandin dehydrogenase [NAD(+)] (Homo sapiens), P15428. Potency, µM, usual class: inhibitors. purified HPGD, NADH fluorescence kinetic, PGE2 substrate. actives 4.3% (n = 150,000); active = well fitted inhibition curve with a large enough effect, not every such curve was filed as active; inconclusive = small, poorly fitted or top-dose-only effect, or another doubt; inactive = no such curve, though single readings can be large or run the other way
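20 nM HPGD preincubated 15 min at room temperature with compound in 50 mM Tris-HCl pH 8, 0.01% Tween 20. Started with 1 mM NAD+ and 30 uM prostaglandin E2; NADH fluorescence (360/450 nm) read 5 times over 30-s intervals, last minus first.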
Hits are given with their value; [ ] = remark or other dose. Unless noted, calls come from the whole dose curve; as a rule, active = well fitted curve in the direction sought with a large enough effect; inconclusive = small, poorly fitted or top-dose-only effect, or another doubt; inactive = no such curve, though single readings can be large; an effect the other way counts as inactive or inconclusive.

How did O=C(Nc1ccc(NC(=O)c2ccccc2Cl)nc1)c1ccncc1 do in these assays?
ALDH1A1 inh: inactive; IMPase Li cell: inactive

How did COC(=O)c1ccccc1O do in these assays?
ALDH1A1 inh: inactive; IMPase Li cell: inactive; ALOX12 inhib: inactive; HPGD inh: inactive

How did CC(C)c1ccc2nc3sc(C(=O)N4CCc5ccccc5C4)c(N)c3cc2c1 do in these assays?
IMPase cell inh: inactive; ALDH1A1 inh: inactive; IMPase Li cell: inactive; ALOX12 inhib: inactive; PNC inhibitor: inactive; HPGD inh: 16µM

Results for Cc1ccc2c(C(=O)N3CCN(c4ccccc4)CC3)cc(-c3cccnc3)nc2c1C ?
ALDH1A1 inh: inconclusive; IMPase Li cell: inactive

How did Cc1ccc(N2C(=O)CC(N3CCc4ccccc43)C2=O)cc1Cl (stereo not given) do in these assays?
ALDH1A1 inh: inactive; IMPase Li cell: inactive

What do the screens show for `O=c1c(-c2ccccc2)nc2cncnc2n1Cc1ccccc1Cl`?
ALDH1A1 inh: inactive; IMPase Li cell: inactive; ALOX12 inhib: inactive; HPGD inh: inactive

How did C[C@@H]1O[C@H](O[C@@H]2[C@H](C)O[C@H](O[C@@H]3[C@H](C)O[C@H](O[C@H]4CC[C@]5(C)[C@@H](CC[C@@H]6[C@H]5C[C@@H](O)[C@]5(C)[C@@H](C7=CC(=O)OC7)CC[C@]65O)C4)C[C@@H]3O)C[C@@H]2O)C[C@H](O)[C@@H]1O do in these assays?
IMPase cell inh: inactive; ALDH1A1 inh: inactive; IMPase Li cell: inactive; ALOX12 inhib: inactive; HPGD inh: inactive

What do the screens show for `Cc1ccc(CNc2oc(C)nc2C#N)cc1`?
IMPase cell inh: inactive; ALDH1A1 inh: inactive; ALOX12 inhib: inactive; PNC inhibitor: -85

What do the screens show for `CC(C)(C)NC(=O)CN1CCN(C(=O)CCl)CC1`?
ALDH1A1 inh: 0.316µM; IMPase Li cell: inactive

How did C=CCn1c2ccccc2n2nc(C)c(=O)nc12 do in these assays?
IMPase cell inh: inactive; ALDH1A1 inh: inconclusive; IMPase Li cell: inactive; ALOX12 inhib: inactive; PNC inhibitor: -100.0; HPGD inh: inconclusive

How did O=C1C(Cl)=C(N2CCCCC2)C(=O)N1Cc1ccccc1 do in these assays?
ALDH1A1 inh: inconclusive; IMPase Li cell: inactive; ALOX12 inhib: inactive; PNC inhibitor: -104.0; HPGD inh: inactive

Results for Cc1occc1C(=O)NCc1ccccc1F ?
IMPase cell inh: inactive; ALDH1A1 inh: 10µM; IMPase Li cell: inactive; ALOX12 inhib: inactive; PNC inhibitor: inactive; HPGD inh: inconclusive

How did N#Cc1c(-n2ncnc2-c2ccccc2C(F)(F)F)sc2c1CCCCC2 do in these assays?
IMPase cell inh: inactive

Results for COc1cccc2c1C(=O)c1c(O)c3c(c(O)c1C2=O)C[C@@](O)(C(C)=O)C[C@@H]3O[C@H]1C[C@H](N)[C@H](O)[C@H](C)O1 ?
IMPase cell inh: inactive; ALDH1A1 inh: inconclusive; IMPase Li cell: inactive; ALOX12 inhib: inactive; PNC inhibitor: -114.6; HPGD inh: inactive

Results for COc1cc(O)c(C(=O)/C=C/c2ccc(OC)c(O)c2)c(OC)c1 ?
ALDH1A1 inh: 14.1µM; IMPase Li cell: inactive; ALOX12 inhib: inactive; HPGD inh: 7.94µM

What do the screens show for `CC(C)Oc1cc(O)c2c(c1)OCC=C2CCC(=O)O`?
ALDH1A1 inh: inactive[13.5 µM]; IMPase Li cell: inactive; ALOX12 inhib: inactive[11.4 µM]; HPGD inh: inactive

How did N#Cc1cccc(CS(=O)(=O)c2nnnn2C2CCCCC2)c1 do in these assays?
ALDH1A1 inh: 25µM; IMPase Li cell: inactive; HPGD inh: inactive
